The campaign covered roughly 5,500 compounds. About 2,000 (36%) were called active. Roughly 18% stayed inconclusive and do not appear here. Cut-off read from the data, not from the text of the source: active = normalized growth mostly below about 0.91 (no sharp cut-off); inconclusive = no clear call, values can overlap the other calls; inactive = mostly above about 0.92. The list shows a part of the results.
Assay: chemical genetic growth profiling, strain panel (AID 1159580);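 note: tested at 20 µM; growth read once vehicle control cultures reached saturation at 30 °C; 1 = growth at the plate median or of vehicle wells; lower values mean less growth of the strain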
Details: S. cerevisiae deletion strains, growth OD

Measured: normalized growth

COc1ccccc1N1CCN(CCCCN2C(=O)c3ccccc3C2=O)CC1
inactive: locus YAL013W, strain DEP1, hits give low values 1 | locus YAL040C, strain CLN3, hits give low values 0.99 | locus YCL061C, strain MRC1 (second series), hits give low values 0.995 | locus YDR363W, strain ESC2, hits give low values 0.963 | locus YER002W, strain NOP16, hits give low values 1.01 | locus YGR078C, strain PAC10, hits give low values 0.985 | locus YGR229C, strain SMI1, hits give low values 1.02 | locus YJR075W, strain HOC1, hits give low values 0.993 | locus YMR263W, strain SAP30, hits give low values 1 | locus YNL153C, strain GIM3, hits give low values 0.99 | locus YNL175C, strain NOP13, hits give low values 0.979 | locus YNL197C, strain WHI3, hits give low values 0.981 | locus YNL224C, strain SQS1, hits give low values 1 | locus YOR083W, strain WHI5 (second series), hits give low values 0.985 | locus YPL055C, strain LGE1, hits give low values 0.971 | locus YPL241C, strain CIN2, hits give low values 1
